According to the antibiotic and cytotoxicity screens of Wong et al. (2023):
About 3,300 (8.5%) of roughly 39,000 compounds were called active. This is one part of a sample in which actives are shown more often than they occur.

What follows are molecules tested on HepG2 (assay: cytotoxicity call (relative viability < 0.9)). Details: 10 µM.

| SMILES | cytotoxicity call |
| --- | --- |
| CC(C)NC(=O)N(C)C[C@H]1Oc2ccc(NC(=O)Cn3cnnn3)cc2C(=O)N([C@H](C)CO)C[C@H]1C | inactive |
| COc1ccc(NC(=O)Nc2ccc3c(c2)CC(=O)N([C@H](C)CO)C[C@H](C)[C@H](CN(C)Cc2ccc(Oc4ccccc4)cc2)O3)cc1 | active |
| Cc1noc(C)c1S(=O)(=O)Nc1cccc2c1O[C@H](CN(C)Cc1ccc(-c3ccccc3)cc1)[C@H](C)CN([C@@H](C)CO)C2=O | inactive |
| C[C@H]1CN([C@@H](C)CO)S(=O)(=O)c2ccc(C#Cc3ccncc3)cc2O[C@H]1CN(C)C(=O)c1ccncc1 | active |
| C=CCOC(=O)N(C)C[C@@H]1OCCCC[C@H](C)Oc2ccc(NC(=O)Nc3ccccc3)cc2C(=O)N([C@@H](C)CO)C[C@H]1C | inactive |
| N#Cc1ccc(O)c(O)c1 | active |
| Cn1c(=O)c2cc(S(=O)(=O)N3CCOCC3)ccc2n(C)c1=O | inactive |
| C[C@H](CO)N1C[C@H](C)[C@H](CN(C)S(=O)(=O)c2ccc(Cl)cc2)Oc2ccc(NC(=O)c3ccncc3)cc2CC1=O | inactive |
| C[C@@H]1CCCCO[C@@H](CN(C)C(=O)Nc2cccc3ccccc23)[C@H](C)CN([C@H](C)CO)C(=O)c2cc(NC(=O)C3CCCCC3)ccc2O1 | active |
| CCOc1ccn(-c2ccc(F)cc2)c(=O)c1C(=O)Nc1ccc(Oc2ccnc(N)c2Cl)c(F)c1 | inactive |
| Cc1ccc(S(=O)(=O)Nc2ccc3c(c2)C(=O)N([C@@H](C)CO)C[C@H](C)[C@H](CN(C)Cc2ccc4c(c2)OCO4)OCCCC[C@@H](C)O3)cc1 | inactive |
| COc1ccc(S(=O)(=O)Nc2cccc3c2O[C@H](CN(C)S(=O)(=O)c2c(C)noc2C)[C@@H](C)CN([C@H](C)CO)C3=O)cc1 | inactive |
| C[C@H]1CN([C@@H](C)CO)C(=O)c2cc(C#CC3(O)CCCC3)cnc2O[C@@H]1CN(C)C(=O)Nc1ccc2c(c1)OCO2 | inactive |
| C[C@H]1CN([C@@H](C)CO)C(=O)c2cccc(NC(=O)c3ccc(-c4nccs4)cc3)c2O[C@H]1CN(C)C(=O)Nc1ccc(C(F)(F)F)cc1 | inactive |
| OC[C@H]1O[C@@H](O[C@@H]2[C@@H](O)[C@H](O)[C@H](O[C@@H]3[C@@H](O)[C@H](O)[C@H](O)O[C@@H]3CO)O[C@@H]2CO)[C@@H](O)[C@@H](O)[C@@H]1O | inactive |
| O=C(C[C@H]1CC[C@@H]2[C@H](COC[C@H](O)CN2C(=O)c2ccc3c(c2)OCO3)O1)NCCN1CCCCC1 | inactive |
| O=C(NCC1CC1)[C@@H]1[C@@H](CO)[C@@H]2Cn3c(cccc3=O)[C@H]1N2C(=O)c1cccnc1 | inactive |
| C[C@H](CO)N1C[C@H](C)[C@@H](CN(C)CC2CCCCC2)OCCCC[C@H](C)Oc2ccc(NS(=O)(=O)c3ccc(Cl)cc3)cc2C1=O | inactive |
| NCc1nnnn1-c1ccc(F)cc1 | inactive |
| C[C@@H]1CN([C@@H](C)CO)C(=O)c2cccc(NS(C)(=O)=O)c2O[C@H]1CN(C)C(=O)Nc1ccccc1 | inactive |

| SMILES | cytotoxicity call |
| --- | --- |
| COc1cccc(S(=O)(=O)N(C)C[C@@H]2OCc3cn(nn3)CCCC(=O)N([C@@H](C)CO)C[C@@H]2C)c1 | inactive |
| C[C@H]1CCCCO[C@H](CN(C)Cc2ccc(C(=O)O)cc2)[C@@H](C)CN([C@@H](C)CO)C(=O)c2cc(NC(=O)Nc3ccc(C(F)(F)F)cc3)ccc2O1 | inactive |
| C[C@@H]1CCCCO[C@H](CN(C)C(=O)NC2CCCCC2)[C@@H](C)CN([C@@H](C)CO)C(=O)c2cc(NC(=O)Nc3ccc(C(F)(F)F)cc3)ccc2O1 | inactive |
| Cn1c(CC#N)n[nH]c1=S | inactive |
| C[C@H](CO)N1C[C@H](C)[C@H](CN(C)S(=O)(=O)c2ccc(F)cc2)OCCCC[C@H](C)Oc2ccc(NC(=O)CCC(F)(F)F)cc2C1=O | inactive |
| C[C@@H]1CN([C@@H](C)CO)C(=O)c2cc(C#Cc3ccccc3F)cnc2O[C@@H]1CN(C)S(=O)(=O)c1ccccc1 | inactive |
| N=C(N)c1ccc(C(N)=O)cc1 | inactive |
| C=CCC[C@@H](Cc1ccc(F)cc1)C(=O)OC[C@@H](NC(=O)[C@@H](CC=C)CC(=O)N[C@H](CO)Cc1ccccc1)C(C)(C)C | active |
| C[C@H]1CN([C@@H](C)CO)C(=O)Cc2cc(NC(=O)Nc3cccc4ccccc34)ccc2O[C@@H]1CN(C)Cc1ccc(Oc2ccccc2)cc1 | inactive |
| COc1ccc2c3c(n(c2c1)C)[C@H](CO)N(C[C@]13CN(CC2CCOCC2)C1)C(=O)c1ccc(cc1)F | inactive |
| O=C(C[C@@H]1CC[C@@H]2[C@H](COC[C@@H](O)CN2C(=O)Nc2ccc(Cl)c(Cl)c2)O1)NCc1ccncc1 | active |
| COCC(=O)N(C)C[C@H]1Oc2cc(-c3ccc(C#N)cc3)ccc2S(=O)(=O)N([C@@H](C)CO)C[C@H]1C | inactive |
| O=c1nc(Nc2ccccc2)cn[nH]1 | inactive |
| Cc1ccc(S(=O)(=O)N2C[C@@H](O)COC[C@@H]3O[C@H](CC(=O)NCCCN(C)C)CC[C@H]32)cc1 | inactive |
| C=CCN1C(=O)[C@@]2(O[C@H](CCOC(=O)NCCCCCC(=O)NO)[C@@H]([Si](C)(C)c3ccc(OC)cc3)[C@@H]2C)c2cc(I)ccc21 | inactive |
| C[C@@H]1CN([C@@H](C)CO)C(=O)c2cc(NC(=O)Nc3ccc(C(F)(F)F)cc3)ccc2O[C@H]1CN(C)Cc1ccc(Oc2ccccc2)cc1 | active |
| O=C(CN1C(=O)c2cccc3cccc(c23)C1=O)N1CCN(CCN2C(=O)[C@@H]3[C@@H](C2=O)[C@@H]2C=C[C@@H]3C2)CC1 | inactive |
| Cc1ccc(S(=O)(=O)N(C)C[C@@H]2Oc3cc(C#Cc4ccncc4)ccc3S(=O)(=O)N([C@H](C)CO)C[C@@H]2C)cc1 | active |
| COCC#Cc1ccc([C@@H]2[C@@H](CO)N3C(=O)CN(C(=O)CN4CCOCC4)C[C@H]23)cc1 | inactive |
| C[C@H](CO)N1C[C@H](C)[C@@H](CN(C)S(=O)(=O)c2cccs2)Oc2ccc(NS(=O)(=O)c3cccs3)cc2CC1=O | active |
